High-throughput results (PubChem BioAssay)
Cycloheximide cs = counter-screen for Shiga toxin inhibitors: cycloheximide protein synthesis inhibition | max response, % | AID 2314 | cell reporter, cycloheximide protein synthesis inhibition counterscreen | hit rate 12% among 300,000; in the data active means max response mostly above about 13%, no sharp cut-off; inactive means mostly below about 14%; further: read at 38.3 µM for the half of the compounds with a filed dose; 0% is about no effect
HCV inh = inhibitors of hepatitis C virus infection; Huh7.5.1 HCVcc-Cre infection, luciferase reporter, 44 h; Potency, µM (highest dose often 41.8 µM), for inactives: at the highest dose activity change, negative = inhibition, hits mostly inhibitors; hit rate 3.4% among 340,000; active means well fitted inhibition curve with a large enough effect; inconclusive means small, poorly fitted or top-dose-only effect, or another doubt; inactive means no such curve, though single readings can be large or run the other way; further: potency means the concentration at half of the fitted maximal effect; on the % scale 0 is the no-effect control and ±100 the full control effect
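Reporter virus HCVcc-Cre (~0.5 moi) infects cells exposed to compound; seeding density 1,000 cells/well with 4 h settling beforehand. Luminescence, 15 sec read, taken 44 h post-infection following a 15 min RT substrate incubation.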
Marburg entry inh = Marburg virus entry inhibition | Marburg virus pseudotyped entry inhibition, cell reporter | Potency, µM (titrated, usually from 37.8 µM), without a hit: at the top dose activity change, negative = inhibition, actives largely listed as inhibitors | hit rate 1.8% among 300,000 | AID 540276; calls by dose curve; tested in HEK293 cells; further: potency means the concentration at half of the fitted maximal effect; on the % scale 0 is the no-effect control and ±100 the full control effect
Shiga inhibitor = blocks Shiga toxin action in Vero cells; Vero cells, Shiga toxin protein synthesis inhibition reporter; inhibition, % at 38.7 µM; hit rate 9.2% among 290,000; in the data active means inhibition mostly above about 28%, no sharp cut-off; inactive means mostly below about 43%; further: 0% is about no effect
FMDV antiviral = blocks foot and mouth disease virus; FMDV antiviral cell-based qHTS; Potency, µM (titrated, usually from 57.9 µM), inactives show at the top dose activity change, negative = inhibition, usual class: inhibitors; hit rate 1.2% among 410,000; calls by dose curve; tested in HEK293T cells; further: read-out not given here; potency means the concentration at half of the fitted maximal effect; on the % scale 0 is the no-effect control and ±100 the full control effect; nearly all actives have a fitted effect of over 45% in size
LASV entry inh = blocks Lassa virus binding to or entry into cells. Potency, µM (highest dose often 37.9 µM), without a hit: at the highest dose activity change, negative = inhibition, actives largely listed as inhibitors. hit rate 1.2% among 300,000. Lassa virus pseudotype entry inhibition, cell reporter; calls by dose curve; tested in HEK293 cells; further: potency means the concentration at half of the fitted maximal effect; on the % scale 0 is the no-effect control and ±100 the full control effect; nearly all actives have a fitted effect of over 50% in size
* marks the source's active call; other numbers are inactive results; ? = inconclusive; nt = no result shown; [ ] = dose if it differs, or a comment. Shown are actives, neighbours in structure and some others; about 13% of the full set was active somewhere.

SMILES | Cycloheximide cs | HCV inh | Marburg entry inh | Shiga inhibitor | FMDV antiviral | LASV entry inh
CC1(Cc2ccc(F)cc2)C(=O)Nc2ccc(S(=O)(=O)NC3CCCCC3)cc21 (centres undefined) | nt | nt | nt | nt | 10.3% | nt
CC1=NCCN1CCNC(=O)Nc1cc(C)cc(C)c1 | 7.5 | 0.6% | -10.2%[46.1 µM] | 17.0 | -7.3% | 0.0%[46.1 µM]
O=C(CC12CC3CC(CC(C3)C1)C2)NC(=S)NCc1ccco1 | 1.8 | ? | nt | 20.0 | -15.6% | nt
C=CCn1c(-c2cc3c(s2)CCC(CC)C3)n[nH]c1=S (centres undefined) | 23.7* | 1.3% | 9.9%[46.1 µM] | 36.1 | 19.9% | ?
CN=c1scc(-c2ccccc2Br)n1/N=C/c1ccc[nH]1 | 29.3* | nt | nt | 86.2* | nt | nt
CC(C)C[C@H]1CN(CCCC[C@@H]2CNC(=O)C(=O)N2Cc2ccccc2)C(=O)C(=O)N1Cc1ccccc1 | nt | nt | nt | nt | -5.0% | nt
CC(C)(C)c1ccc(S(=O)(=O)NC(=O)C2(C)CCN2C(=O)CC2CCCCC2)cc1 (centres undefined) | nt | nt | nt | nt | 2.2% | nt
CN(C)S(=O)(=O)c1cc(NC(=O)c2cc(=O)c3ccccc3o2)ccc1Cl | 30.9* | ? | -1.2%[46.1 µM] | 34.5* | -14.8% | -30.0%[46.1 µM]
CCC(C)/C(C)=N/Nc1ccc(S(N)(=O)=O)cc1[N+](=O)[O-] (centres undefined) | -4.2 | -29.6% | -24.5%[46.1 µM] | -6.9 | ? | nt
CCCCn1c(=O)[nH]c(=O)c2c1nc(-c1ccc(OCCC)c(OCC)c1)n2C | 0.7 | 13.5% | nt | -6.1 | -23.8% | nt
CCOc1ccc(-c2ccc(SCC(=O)Nc3nnc(CC)s3)nn2)cc1 | 5.3 | ? | ? | 49.8 | 24.0% | nt
O=C(N/N=C/c1c(O)n(CCc2ccc(F)cc2)c(=O)[nH]c1=O)c1ccccc1 | 14.0* | 3.5% | nt | 52.8* | 4.9% | nt
CC(=O)Nc1nc(-c2cccs2)cs1 | 23.1* | -4.7% | 27.7% | 40.1 | 41.8% | -19.2%
O=C(NCc1ccco1)C(c1cccs1)N(C(=O)Cc1cccs1)c1ccccc1 (centres undefined) | 1.5 | -6.8% | ? | -2.8 | 5.7% | ?
Cc1nc2ccc3nc(NC(=O)C4COc5ccccc5O4)sc3c2s1 (centres undefined) | 2.7 | -6.4% | nt | 18.4 | 0.1% | nt
COc1ccc2c(c1)[C@@]13CCCC[C@H]1[C@@H](C2)NCC3 | nt | nt | 18.3µM* | nt | nt | ?
COc1ccc(-c2nc(C=O)cs2)cc1 | 13.2* | 16.0% | 21.9%[46.1 µM] | 39.2* | 22.7% | ?
Cc1nc(-c2ccc3c(c2)CCC(=O)N3)cs1 | 28.6* | -0.4% | 6.9%[46.1 µM] | 65.2* | 31.0% | 9.2%
Cc1ccc(S(=O)(=O)N2CCCN(C(=O)c3cc4ccccc4[nH]3)CC2)cc1 | 53.8* | -6.4% | 25.2%[46.1 µM] | 80.5* | -0.1% | 0.1%
O=C(CN1C(=O)NC2(CCCCC2)C1=O)NCCCSc1ccccc1 | nt | -7.5% | nt | nt | -16.3% | nt
COc1ccc(CCNC(=O)COC(=O)Cc2ccccc2[N+](=O)[O-])cc1 | nt | 10.1% | 2.8% | nt | -10.6% | 1.0%
CC(C)CN1C(=O)c2ccc(C(=O)NCc3ccccn3)cc2C1=O | -2.5 | 12.3% | -26.4%[46.1 µM] | 0.4 | 16.6% | 23.7%[46.1 µM]
O=[N+]([O-])c1ccc(N/N=C\c2cccnc2)nc1 | 5.9 | 4.7% | -8.2% | 7.5 | 50.1% | 17.0%
CN(C)C(=O)c1ccc(NC(=O)Cn2nc(-c3ccccc3)c3ccccc3c2=O)cc1 | nt | nt | -7.9%[46.1 µM] | nt | -14.2% | 23.8%[46.1 µM]
CC1Cc2cc(/C(O)=C3/C(=O)C(=O)N(CCCn4ccnc4)C3c3ccc(F)cc3)ccc2O1 (centres undefined) | 20.7* | 28.9% | 18.6%[46.1 µM] | 63.3 | 6.6% | 3.2%[46.1 µM]
SMILES | Cycloheximide cs | HCV inh | Marburg entry inh | Shiga inhibitor | FMDV antiviral | LASV entry inh
C=CC[C@H](CC(=O)N(CCO)Cc1ccccc1)C(=O)N[C@@H](COC(=O)[C@@H](CC=C)Cc1ccc(F)cc1)Cc1c[nH]c2ccccc12 | nt | 22.4µM* | nt | nt | ? | nt
CCOc1ccc(OCc2ccc(C(=O)OCc3ccccn3)o2)cc1 | 63.2* | 7.9% | ? | 143.1* | -35.7% | ?
Cc1nc2ccc(NC(=O)C3COc4ccccc4O3)cc2s1 (centres undefined) | 40.9* | -5.8% | nt | 84.5* | 20.8% | nt
Cn1c2ccccc2c2cc(/C=N/NC(=O)c3ccccc3F)ccc21 | 41.1* | 14.1µM* | nt | 78.7* | -6.4% | nt
C=CCn1c(SCC(=O)Nc2sccc2C(N)=O)nc2ccccc2c1=O | -1.8 | 11.2µM* | ? | -15.7 | ? | ?
O=C(CNC(=O)c1ccccc1Cl)Nc1ccc(F)cc1 | 19.5* | ? | ? | 11.3 | 23.2% | 11.2%
Cc1ccc(-c2cc(C(=O)Nc3ccncc3)c3ccccc3n2)cc1 | nt | 5.9% | ? | nt | -8.0% | ?
NC(=O)C1CCCN(C(=O)CCc2nnc(C3(c4ccc(Cl)cc4)CCC3)o2)C1 (centres undefined) | 2.0 | 39.9% | 11.9% | 10.7 | 3.7% | 3.1%
COc1cccc(C2/C(=C(/O)c3ccc4c(c3)CC(C)O4)C(=O)C(=O)N2c2nnc(C)s2)c1 (centres undefined) | -5.5 | 16.7% | ? | -7.2 | -5.6% | 14.3%[46.1 µM]
COc1ccc(-c2cn3nc(N4CCC(C(=O)NCc5ccc(F)cc5)CC4)sc3n2)cc1 | nt | nt | nt | nt | 12.9% | ?
C(=N\Nc1ccccn1)/c1cccnc1 | 23.5* | 8.8% | nt | nt | 34.6% | nt
COc1ccccc1NC(=O)Nc1nc(CC(=O)N2CCN(c3ccccc3OC)CC2)cs1 | nt | 10µM* | ? | nt | 28.2µM* | ?
CCCCCC(=O)NC(=S)Nc1cccc(C(C)=O)c1 | 22.6* | -6.4% | ? | 32.3* | 18.1% | 5.9%[46.1 µM]
Cc1occc1C(=O)N/N=C/C=C/c1ccccc1[N+](=O)[O-] | 41.8* | -18.4% | 10.8%[46.1 µM] | 30.0 | 28.3% | 25.5%
O=C(O)c1ccccc1-c1ccccc1C(=O)Nc1ccc(OC(F)(F)F)cc1 | -0.8 | 22.8% | nt | -9.2 | -15.0% | nt
COc1ccc(Nc2nc(-c3ccccc3)c3ccccc3n2)cc1 | -5.4 | ? | 5.6% | 12.6 | -3.8% | 3.6%
O=C(Nc1ccc(F)cc1)Nc1ccc(Cl)cn1 | 23.1* | -0.6% | ? | 61.5* | 60.7% | 23.6%[14.3 µM]
CC/C(C)=N\Nc1nc(-c2cc3cc(OC)ccc3oc2=O)cs1 | 34.0* | 8.91µM* | ? | 73.0* | -9.1% | -25.0%[46.1 µM]
